PubChem BioAssay (EPA / NIEHS)
Results filed as inconclusive are left out. Activity calls are given as the source filed them. The calls were made as follows, unless noted: active = hit-call score of the fitted dose curve at least 0.9, where 1 is the maximum; inactive = score below 0.9.

Columns and labels:
[1] = CCTE_Shafer_MEA_dev_firing_rate_mean: CCTE's Neural Network Formation Assay for Mean Firing Rate, Shafer Lab (AID 2284031);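 also: curve fitted for loss of firing so AC50 reflects decreased mean firing rate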
Method in brief: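 Primary rat cortical neurons on 48-well MEA plates, exposed from plating day 0 with dosing renewed on DIV 5 and 9. Mean well firing rate over active electrodes, recorded days 5, 7, 9, 12, summarised as trapezoidal AUC.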

[2] = CCTE_Shafer_MEA_dev_per_burst_spike_percent: CCTE's Neural Network Formation Assay for Percent of Spikes in a Burst, Shafer Lab (AID 2284032);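 also: fitted as a decrease in burst spike percentage below DMSO baseline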
Method in brief: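 Rat primary cortical neurons on 16-electrode MEA wells, dosed from plating day 0 for 12 days with renewal on DIV 5 and 9; spikes-in-bursts percentage averaged over bursting electrodes, collapsed as AUC across days 5, 7, 9, 12; loss direction versus DMSO.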

[3] = CCTE_Shafer_MEA_dev_active_electrodes_number: CCTE's Neural Network Formation Assay for Number of Active Electrodes, Shafer Lab (AID 2284040; active = hit-call score of the fitted dose curve at least 0.9, where 1 is the maximum;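 also: potency for loss of active electrodes versus DMSO so lower counts are hits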)
Method in brief: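 Primary rat cortical neurons on 16-electrode MEA wells, exposed from day 0 through day 12 with compound renewed at DIV 5 and 9 feeds. Active electrodes (mean firing ≥5 spikes/min) counted at DIV 5, 7, 9, 12; trapezoidal AUC across days, loss-of-signal versus DMSO.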

[4] = CCTE_Shafer_MEA_dev_burst_rate: CCTE's Neural Network Formation Assay for Burst Rate, Shafer Lab (AID 2284042);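 also: potency for loss of burst rate below DMSO control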
Method in brief: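 Primary rat cortical neurons on PEI-coated 48-well MEA plates (laminin added with cells at plating) (16 electrodes/well), exposed from plating to day 12, dosing renewed at DIV 5 and 9. Burst rate averaged over active electrodes, recorded DIV 5, 7, 9, 12, summarized as AUC; loss versus DMSO.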

[5] = CCTE_Shafer_MEA_dev_per_burst_interspike_interval: CCTE's Neural Network Formation Assay for Burst Interspike Interval, Shafer Lab (AID 2284044);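 also: mean spike spacing inside bursts as AUC over recordings on days 5 7 9 12; potency for a decrease of within-burst interspike interval below DMSO level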
Method in brief: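 Primary rat cortical neurons on 48-well MEA plates, exposed from day 0 through day 12, treatment renewed at DIV 5 and 9. Within-burst interspike interval recorded days 5, 7, 9, 12, well-averaged, summarised as AUC; negative fit versus DMSO.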

[6] = CCTE_Shafer_MEA_dev_burst_duration_mean: CCTE's Neural Network Formation Assay for Mean Burst Duration, Shafer Lab (AID 2284045);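 also: curve fitted for loss meaning shorter burst duration than DMSO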
Method in brief: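 Primary rat cortical neurons on 48-well 16-electrode MEA plates, exposed from day 0 with renewal at DIV 5 and 9; spontaneous activity recorded on days 5, 7, 9, 12. Well-mean burst duration across bursting electrodes, collapsed as trapezoidal AUC; DMSO baseline.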

[7] = CCTE_Shafer_MEA_dev_interburst_interval_mean: CCTE's Neural Network Formation Assay for Mean Interburst Interval, Shafer Lab (AID 2284046);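 also: well-mean interburst interval of bursting electrodes as AUC over four recording days; curve fitted for decrease in interburst interval relative to DMSO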
Method in brief: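 Recordings on days 5, 7, 9 and 12 give well-mean interburst interval across actively bursting electrodes, summarized as area under the curve. Cultures: rat cortical neurons, continuous exposure from day 0, compound renewed at feeds; decrease analyzed versus DMSO.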

[8] = CCTE_Shafer_MEA_dev_inter_network_spike_interval_mean: CCTE's Neural Network Formation Assay for Mean Inter-network Spike Interval, Shafer Lab (AID 2284047);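 also: potency for a decrease in mean inter-network spike interval below DMSO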
Method in brief: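 Primary rat cortical neurons on 16-electrode MEA wells, exposed from plating day 0 through DIV 12, compound renewed at DIV 5 and 9 media changes. Mean interval between network-spike peaks recorded DIV 5, 7, 9, 12; collapsed as trapezoidal AUC, fitted downward versus DMSO.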

[9] = CCTE_Shafer_MEA_dev_network_spike_number: CCTE's Neural Network Formation Assay for Number of Network Spikes, Shafer Lab (AID 2284048);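 also: synchronized bursts across electrodes counted on days 5 7 9 12 and integrated as AUC; fit as a loss of signal meaning fewer network spikes than DMSO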
Method in brief: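 Primary rat cortical neurons on PEI/laminin 48-well MEA plates, dosed from plating day 0 for 12 days, renewed at DIV 5 and 9. Network spike counts recorded DIV 5, 7, 9, 12, collapsed as trapezoidal AUC; DMSO baseline.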

[10] = CCTE_Shafer_MEA_dev_network_spike_peak: CCTE's Neural Network Formation Assay for Mean Number of Electrodes in Network Spike, Shafer Lab (AID 2284049);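 also: fitted for loss of signal meaning fewer electrodes in network spikes than DMSO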
Method in brief: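 Network-spike peak electrode count from recordings on days 5, 7, 9 and 12 was combined as trapezoidal area under the curve. Rat cortical cultures were treated continuously from plating, with compound renewed at each feed (DIV 5, 9); fits versus DMSO.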

[11] = CCTE_Shafer_MEA_dev_spike_duration_mean: CCTE's Neural Network Formation Assay for Mean Spike Duration, Shafer Lab (AID 2284051);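 also: mean network spike duration pooled as area under curve over DIV 5 to 12 recordings; potency for a decrease in mean network spike duration versus DMSO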
Method in brief: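 Primary rat cortical neurons on 16-electrode MEA wells (PEI-coated, laminin in plating drop), exposed from plating through DIV 12 with compound renewed at DIV 5 and 9. Mean network-spike duration recorded DIV 5, 7, 9, 12; trapezoidal AUC across days, DMSO baseline.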

[12] = CCTE_Shafer_MEA_dev_network_spike_duration_std: CCTE's Neural Network Formation Assay for Standard Deviation of Network Spike Duration, Shafer Lab (AID 2284052);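 also: area under curve of spike duration SD across recording days 5 to 12; hits are decreases in network spike duration SD versus DMSO vehicle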
Method in brief: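 Primary rat cortical neurons on PEI-coated 16-electrode MEA wells, exposed from plating day 0 through day 12 with compound renewed at DIV 5 and 9. Network spike duration SD recorded on days 5, 7, 9, 12, collapsed as trapezoidal AUC; loss-of-signal fit versus DMSO.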

[13] = CCTE_Shafer_MEA_dev_per_network_spike_spike_number_mean: CCTE's Neural Network Formation Assay for Mean Number of Spikes in a Network Spike, Shafer Lab (AID 2284053);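 also: fitted as decrease in spikes per network spike relative to DMSO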
Method in brief: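 Primary rat cortical neurons on 48-well, 16-electrode MEA plates were exposed from plating to DIV 12, with dosing renewed on DIV 5 and 9. Spikes per network spike (0.05 s peak window) were recorded on DIV 5, 7, 9 and 12 and collapsed as trapezoidal AUC versus DMSO.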

[14] = CCTE_Shafer_MEA_dev_per_network_spike_spike_percent: CCTE's Neural Network Formation Assay for Percent of Spikes in a Network Spike, Shafer Lab (AID 2284054)
Method in brief: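 Rat primary cortical neurons were grown on 48-well MEA plates (16 electrodes/well), exposed from plating day 0 through day 12, with treatment renewed on DIV 5 and 9. Percent of spikes within 0.05 s network-spike peaks was measured, summarised as AUC across days 5, 7, 9, 12.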

[15] = CCTE_Shafer_MEA_dev_LDH: CCTE's Lactate Dehydrogenase Assay for Cytotoxicity in the Neural Network Formation Assay, Shafer Lab (AID 2284068; active = hit-call score of the fitted dose curve at least 0.9, where 1 is the maximum;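 also: exposure for twelve days from plating with re-dosing on DIV 5 and 9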)
Method in brief: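 Primary rat cortical neurons were plated on PEI/laminin MEA plates and exposed from day 0 for twelve days, with compound renewed at DIV 5 and 9. Cytotoxicity was determined by spectrophotometric LDH assay relative to DMSO.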

[16] = CCTE_Shafer_MEA_dev_AB: CCTE's Alamar Blue Assay for Cytotoxicity in the Neural Network Formation Assay, Shafer Lab (AID 2284083; active = hit-call score of the fitted dose curve at least 0.9, where 1 is the maximum;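 also: twelve days of exposure from plating with re-dosing on DIV 5 and 9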)
Method in brief: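 Primary rat cortical neurons on PEI-coated 48-well MEA plates, 1.5 x 10^5 cells/well in laminin drop; compound exposure from day 0 of plating for twelve days, renewed at medium changes on DIV 5 and 9. Viability read as resazurin reduction by fluorescence, relative to DMSO.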

[17] = CCTE_Shafer_MEA_dev_mutual_information_norm: CCTE's Neural Network Formation Assay for Mutual Information Normalization, Shafer Lab (AID 2284091);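 also: mutual information between electrodes summarised as area under curve across four recording days; potency is for a decrease in mutual information relative to DMSO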
Method in brief: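 Primary rat cortical neurons on PEI-coated 48-well MEA plates, 1.5 x 10^5 cells/well, exposed from day 0 through day 12 with re-dosing at DIV 5 and 9. Mutual information between electrodes recorded days 5, 7, 9, 12; trapezoidal AUC, loss-of-signal fit versus DMSO.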

[18] = CCTE_Shafer_MEA_dev_correlation_coefficient_mean: CCTE's Neural Network Formation Assay for Mean Correlation Coefficient, Shafer Lab (AID 2284093);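 also: well mean pairwise spike train correlation integrated as AUC over recording days 5 to 12; potency fitted for loss of correlation relative to DMSO vehicle wells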
Method in brief: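 Spontaneous activity recorded on days 5, 7, 9 and 12 post-plating; pairwise spike correlations are averaged across active electrodes and collapsed to an area-under-curve. Rat cortical cultures are dosed from plating through 12 days, with compound renewed at media changes.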

[19] = UKN2_HCS_IMR90_neural_migration: University of Konstanz (UKN) Leist Lab Neural Crest Cell Migration Assay in human induced IMR90 Pluripotent Stem Cells (UKN2) (AID 2284204); conditions: actives raise or lower the signal
Method in brief: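 iPSC-derived IMR90 neural crest cells seeded around stoppers on PLO/laminin/fibronectin; migration started in N2-S medium with EGF/FGF, compounds added after 24 h for 24 h. Migration into cell-free area imaged after calcein-AM/Hoechst staining; bidirectional fit versus DMSO.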

[20] = IUF_NPC1b_proliferation_BrdU_72hr: Leibniz Research Institute for Environmental Medicine (IUF) 72-hour Neural Progenitor Cell Bromodeoxyuridine (BrdU) Proliferation Assay (NPC1b) (AID 2284207)
Method in brief: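 BrdU luminescence ELISA quantified DNA synthesis over the last 16 h of a 72 h exposure, fitted against DMSO. Primary hNPC spheres from gestational week 16-19 cortex grown with EGF/FGF at 37C, pH 7.2-7.6.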

[21] = IUF_NPC1a_proliferation_area_72hr: Leibniz Research Institute for Environmental Medicine (IUF) 72-hour Neural Progenitor Cell Proliferation Area Assay (NPC1a) (AID 2284208)
Method in brief: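 Single 0.25–0.35 mm human fetal neural progenitor spheres in proliferation medium with EGF and FGF, exposed 72 h from plating without renewal at 37C, pH 7.2-7.6. Sphere area growth measured by automated phase-contrast imaging, relative to DMSO.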

[22] = IUF_NPC1_viability_72hr: Viability Assessment at 72 hours in the Leibniz Research Institute for Environmental Medicine (IUF) Neural Progenitor Cell Proliferation Assay (NPC1) (AID 2284209)
Method in brief: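 Single spheres (0.25-0.35 mm) of human fetal cortex-derived neural progenitor cells were grown in proliferation medium with EGF and FGF at 37C and 5% CO2. They were exposed for 72 h without renewal, and viability was read by alamar blue resorufin fluorescence.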

[23] = CCTE_Mundy_HCI_Cortical_Synap_Neur_Matur_NeuriteSpotCountPerNeuriteLength: CCTE's Synaptogenesis and Neurite Maturation Assay in rat cortical cells for Neurite Spot Count per Neurite Length, Mundy Lab (AID 2284210)
Method in brief: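 Rat primary cortical cultures, AraC added at DIV 5 to suppress glia; chemical exposure from DIV 7 to DIV 12. Fixed cells stained for MAP2 and synaptophysin plus Hoechst; synaptophysin puncta per neurite length quantified by high-content imaging, relative to DMSO.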

[24] = CCTE_Mundy_HCI_Cortical_Synap_Neur_Matur_BPCount: CCTE's Synaptogenesis and Neurite Maturation Assay in rat cortical cells for Branch Point Count, Mundy Lab (AID 2284211)
Method in brief: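 Rat primary cortical cultures, AraC added DIV 5; chemicals dosed DIV 7 through DIV 12. Fixed cells stained for MAP2, synaptophysin and Hoechst; neurite branch points counted by automated high-content imaging, fitted relative to DMSO.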

[25] = CCTE_Mundy_HCI_Cortical_NOG_NeuriteCount: CCTE's Neurite Outgrowth Assay in rat cortical cells for Neurite Count, Mundy Lab (AID 2284212);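 also: cells fixed about two days after chemical exposure began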
Method in brief: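 Neurite number per cell from high-content imaging of betaIII-tubulin immunostaining, with Hoechst nuclear counterstain.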

[26] = CCTE_Mundy_HCI_Cortical_NOG_NeuriteLength: CCTE's Neurite Outgrowth Assay in rat cortical cells for Neurite Length, Mundy Lab (AID 2284213);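 also: neurites imaged about 48 to 50 h after chemical exposure began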
Method in brief: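 Neurite length was read by high-content imaging of βIII-tubulin-labelled neurites in rat primary cortical cultures. Activity was fitted relative to DMSO.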

Measured: AC50

Cc1c(O)cccc1C(=O)N[C@@H](CSc1ccccc1)[C@H](O)CN1C[C@H]2CCCC[C@H]2C[C@H]1C(=O)NC(C)(C)C
active: [1] 438 nM | [2] 1430 nM | [3] 953 nM | [4] 664 nM | [5] 473 nM | [6] 311 nM | [7] 1510 nM | [8] 1090 nM | [9] 1560 nM | [10] 1260 nM | [11] 559 nM | [12] 1270 nM | [13] 1190 nM | [14] 6350 nM | [15] 7060 nM | [16] 10100 nM | [17] 772 nM | [18] 1780 nM | [20] 8000 nM | [21] 25000 nM | [22] 14000 nM | [23] 6390 nM | [24] 4720 nM | [25] 33800 nM | [26] 28900 nM
inactive: [19]
